Reference: article PMC10726135, “HNF4α isoforms regulate the circadian balance between carbohydrate and lipid metabolism in the liver”
Whole data set: some 18,000 sequences, median “log2 normalized intensity” near 0.39, cut for the highest 2% near 6.6. For the sample, the highest values were picked, then their nearest neighbours and some sequences at random.

biological target: T1, HNF4alpha2 (COS-7 nuclear extract) (Homo sapiens, UniProt P41235 1-474); assay: protein-binding microarray; COS-7 nuclear extract on double-stranded Agilent 4x180k PBM; binding buffer, salt, pH and temperature not given in the material; high values mean tight binding; conditions: chain copies: 2; label: 3' end of strand 1 on the slide; dsDNA, one strand shown
T1 sequence: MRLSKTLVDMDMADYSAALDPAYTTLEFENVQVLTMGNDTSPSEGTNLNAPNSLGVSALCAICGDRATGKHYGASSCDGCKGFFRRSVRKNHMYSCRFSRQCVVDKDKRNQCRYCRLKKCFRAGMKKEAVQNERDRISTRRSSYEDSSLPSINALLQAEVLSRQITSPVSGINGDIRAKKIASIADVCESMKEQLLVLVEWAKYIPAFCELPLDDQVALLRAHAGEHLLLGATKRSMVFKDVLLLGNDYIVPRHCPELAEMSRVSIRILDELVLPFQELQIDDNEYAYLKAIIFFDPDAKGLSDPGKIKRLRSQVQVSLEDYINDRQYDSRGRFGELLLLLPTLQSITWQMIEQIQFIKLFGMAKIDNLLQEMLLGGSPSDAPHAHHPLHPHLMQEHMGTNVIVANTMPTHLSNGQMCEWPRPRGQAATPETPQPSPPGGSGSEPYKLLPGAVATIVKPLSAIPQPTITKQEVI
How it was run: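 COS-7 cells were transiently transfected by CaPO4 with an expression vector for a human HNF4α isoform, and nuclear extracts were prepared from them. The extracts were applied to a custom Agilent SurePrint G3 4x180k array of double-stranded ~60-nt oligonucleotides, with ~44,000 test sequences spotted in quadruplicate. An Agilent G2565CA scanner imaged bound HNF4α at 2-µm resolution. Binding signal is the background-corrected, normalized gProcessedSignal from Agilent software.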

Sequence | binding signal [log2 normalized intensity]
TTGGGTCACAATCACAAATGCCTTCAGGGGGCCTAGGGAGATTAGAGTATCGGTCGA | 0.838
TAAAACTGCAGATTGACTCAGGCATTCTGAGCCTAGGGAGATTAGAGTATCGGTCGA | -0.529
CTCGAGGTGGACTTTCCCCCCTCACACTTTGCCTAGGGAGATTAGAGTATCGGTCGA | 5.25
AAGGTCAGCAAGCCTGGAGTTCTGATGTTCGCCTAGGGAGATTAGAGTATCGGTCGA | 0.534
AAGTGGTATCCTGCAGTCAGTCTGATTGGTGCCTAGGGAGATTAGAGTATCGGTCGA | 0.556
TGTCTTCTGACCTTTGGCAATATCTCCCAGGCCTAGGGAGATTAGAGTATCGGTCGA | 3.48
CCATCAGTGGACTTTGACCTTGTTTTCAATGCCTAGGGAGATTAGAGTATCGGTCGA | 9.03
GGTGAGGGTTACAGGTGGACAAACAGGCTGGCCTAGGGAGATTAGAGTATCGGTCGA | -0.829
GGGCAGCCCGTGTGGGCGGGTGCAGCTTCCGCCTAGGGAGATTAGAGTATCGGTCGA | -0.675
TAATCAGCTTAAGCATACAGATTACATCTCGCCTAGGGAGATTAGAGTATCGGTCGA | -0.798
TCAGCCTTAACTCAAAAGGCCAAAGTCCAAGCCTAGGGAGATTAGAGTATCGGTCGA | 8.38
CTCTTTGGTGCAAAGGTCAGGACAAGGCTCGCCTAGGGAGATTAGAGTATCGGTCGA | 4.3
GGGGTCTGGTTTCTAGGTAGATAAGGGAGTGCCTAGGGAGATTAGAGTATCGGTCGA | 1.29
AGTTTGACTCCAAAGGGCTGGAGACTGAGTGCCTAGGGAGATTAGAGTATCGGTCGA | -0.509
CTCTCGGGCCAGCTGTACAAATAAAGGATGGCCTAGGGAGATTAGAGTATCGGTCGA | -0.146
AGCAGATGGCCAGCCTTTGGACTTTGAACTGCCTAGGGAGATTAGAGTATCGGTCGA | 10.7
ACAGAAGAAGGAAAAGGCCTGACCTTTGCCGCCTAGGGAGATTAGAGTATCGGTCGA | 4.61
TGCTTTCTTATCTGGGGGCCATTCCTCTATGCCTAGGGAGATTAGAGTATCGGTCGA | 1.1
TGTAACTGTAACTATATTGACCACCTCCTCGCCTAGGGAGATTAGAGTATCGGTCGA | 1.76
GGGCTTTTGTCACATTCCAGACTTTGTACAGCCTAGGGAGATTAGAGTATCGGTCGA | 4.95
ATATCCTGACTGCTGACCTTTAAGCCTATAGCCTAGGGAGATTAGAGTATCGGTCGA | 3.85
GGTGAACTTTGAGACTATCCTTGGACCGCAGCCTAGGGAGATTAGAGTATCGGTCGA | 2.51

Sequence | binding signal [log2 normalized intensity]
ACCTTTAGCACCGTAAGAGAGTATTTCCCAGCCTAGGGAGATTAGAGTATCGGTCGA | 1.13
TCTTAGGAAAGAACAGGTCAAAGGTCAGTTGCCTAGGGAGATTAGAGTATCGGTCGA | 9.13
AATGGTGGGATAGGAGACATGAAGGACATAGCCTAGGGAGATTAGAGTATCGGTCGA | -0.721
CACCTTCAGTCACACTGTTTGCGCAAACTAGCCTAGGGAGATTAGAGTATCGGTCGA | -0.824
TACTTTGCTTCCAAGTTATGCAGACCTTTGGCCTAGGGAGATTAGAGTATCGGTCGA | 2.14
GATGTTCTACACTGCTTACCCTGCAGTGTGGCCTAGGGAGATTAGAGTATCGGTCGA | 0.052
TCCTCTTATCTTCAGGTTTGCTAATATCTGGCCTAGGGAGATTAGAGTATCGGTCGA | 1.35
TTGCCCACATTCACACAATCAGTGTGTTGAGCCTAGGGAGATTAGAGTATCGGTCGA | -0.0239
CTCCCAAGGTATCCTCCTAGAGTCCAAGGTGCCTAGGGAGATTAGAGTATCGGTCGA | 2.68
TAAACTTTTGATTGCTTAGGCTCTTGTTATGCCTAGGGAGATTAGAGTATCGGTCGA | -0.703
AACTAGCAACTTGGACCTTGATAGGAGTTAGCCTAGGGAGATTAGAGTATCGGTCGA | 2.88
TTGTAGCCTCATTTCACCTTTGGTCTTTGGGCCTAGGGAGATTAGAGTATCGGTCGA | 4.78
GAGTGTCCTGCCCCCTGGAGGAGTGAGGGAGCCTAGGGAGATTAGAGTATCGGTCGA | 1.34
TTGTTTTTGCTTGGAATGCCCTTATCTCATGCCTAGGGAGATTAGAGTATCGGTCGA | 2.32
ATGGCCAGCCTTTGGACTTTGAACTGCAACGCCTAGGGAGATTAGAGTATCGGTCGA | 9.66
AACATGGACTTTGTTGTTTGCCTCTGAAAAGCCTAGGGAGATTAGAGTATCGGTCGA | 2.31
GTGAGGCATCTGGACCATTGCTGACCTTGCGCCTAGGGAGATTAGAGTATCGGTCGA | 3.01
AGTTTGCCACGGTCAGCAATGTGGACTTTGGCCTAGGGAGATTAGAGTATCGGTCGA | 6.18
TTTGAACACCTCTTCTTTCTTCTCTGGTACGCCTAGGGAGATTAGAGTATCGGTCGA | 1.58
CTCTGAGATTCGGTGAGGGATTGTTTAGGTGCCTAGGGAGATTAGAGTATCGGTCGA | 0.957
GGGGGTAAAGTGGATTGCTGGCCTTTTATCGCCTAGGGAGATTAGAGTATCGGTCGA | 0.814
GGATCCCATTCATGTGGGTCAACAGACAAAGCCTAGGGAGATTAGAGTATCGGTCGA | 0.575

Sequence | binding signal [log2 normalized intensity]
TAGCACTTTGGACCTCCACTTTGGAGGGGGGCCTAGGGAGATTAGAGTATCGGTCGA | 1.7
GGGAAACACAGACTCCAAAGAATGGAAGGCGCCTAGGGAGATTAGAGTATCGGTCGA | -0.871
TGGTATGCTAGAGTACTTGGACTTTAACCTGCCTAGGGAGATTAGAGTATCGGTCGA | 9.48
AGGAGGAGGTTCCTGGAACTCTGACCTTTGGCCTAGGGAGATTAGAGTATCGGTCGA | 5.97
AGGGTTCAAACTCCAGCTCTGATACTTTCTGCCTAGGGAGATTAGAGTATCGGTCGA | 3.12
TGGTTAGGTATTTTAAGTCACCAGATGAGAGCCTAGGGAGATTAGAGTATCGGTCGA | 0.217
GCATGGCTCAGTCCAAGTCCAAAGGTCTGAGCCTAGGGAGATTAGAGTATCGGTCGA | 5.39
GGGCAGGGTCAGAACCTGCCCATGACCTTTGCCTAGGGAGATTAGAGTATCGGTCGA | 5.92
GGTGGGCTGCTCCCAGTGCCCTTTGAACTCGCCTAGGGAGATTAGAGTATCGGTCGA | 8.32
CCACTTTGAATCAGGAGAGCATCTGAGTGTGCCTAGGGAGATTAGAGTATCGGTCGA | 1.15
TCTCTGGCTTGATCCCTGAACTTTGCTCCCGCCTAGGGAGATTAGAGTATCGGTCGA | 7.97
CTTTGCTCCCACCCTGCAATTCCCCTGGGCGCCTAGGGAGATTAGAGTATCGGTCGA | 3.29
CCATGGTAAGAACTACAGTTGACCTTTGAAGCCTAGGGAGATTAGAGTATCGGTCGA | 7.38
ATGCCGGCGTGACCCCCACTGCCTGCCTGCGCCTAGGGAGATTAGAGTATCGGTCGA | 3.81
TAGACCAGCCAATTCTACTGGAAGTAGGTAGCCTAGGGAGATTAGAGTATCGGTCGA | 0.854
CATTCACATGACCTTTGTCCGTTCCTGCCTGCCTAGGGAGATTAGAGTATCGGTCGA | 5.92
ATTCCAAGAAGAGCCAATAGTACACATCAAGCCTAGGGAGATTAGAGTATCGGTCGA | -0.572
GGCATGGGAAGCAGTGAGGGTGGGTTCAAAGCCTAGGGAGATTAGAGTATCGGTCGA | 0.803
ATGACCTTTGAGCAATAGGAAATGGGAGGGGCCTAGGGAGATTAGAGTATCGGTCGA | 2.34
GCTCTCCGTGGACTTTGCCCCCTACAGTTTGCCTAGGGAGATTAGAGTATCGGTCGA | 9.73
GCCTTATTATCTGCTTTTATGACCTTTGACGCCTAGGGAGATTAGAGTATCGGTCGA | 7.34
CAAATAAAGTTTGAGGAGAGTCAAAGGTTAGCCTAGGGAGATTAGAGTATCGGTCGA | 3.24

Sequence | binding signal [log2 normalized intensity]
CCAGTGAGACCCATTTTGGACTTTGACCTCGCCTAGGGAGATTAGAGTATCGGTCGA | 11.9
AGTGAAGGTTCAGTGAAGTAGTGTGTATGAGCCTAGGGAGATTAGAGTATCGGTCGA | 2.27
AACATGTAATCATTTGGGACAAAGTTCATCGCCTAGGGAGATTAGAGTATCGGTCGA | 4.11
AGGGTGTTGTGGAATGTGCTTGGACCTGCTGCCTAGGGAGATTAGAGTATCGGTCGA | 1.99
AAAGTCTTTCTCTTTCAAGATAACAAGGCAGCCTAGGGAGATTAGAGTATCGGTCGA | 1.37
TGGCTAAGACAGGGGCTATTTCTGACCTTTGCCTAGGGAGATTAGAGTATCGGTCGA | 6.5
GCTGGAACTCCTCCGGTCAAGATCAAGTGGGCCTAGGGAGATTAGAGTATCGGTCGA | 0.207
CCCAGGTCACCCACAACCTACCCTTTGCCCGCCTAGGGAGATTAGAGTATCGGTCGA | 3.99
TGAGTCTGGTGTTTCCCTGTTTGCTTCTGCGCCTAGGGAGATTAGAGTATCGGTCGA | 0.819
CACAAAAAGGCTGTCACACTTGCCCTTTGCGCCTAGGGAGATTAGAGTATCGGTCGA | 4.82
GGAATGTTGCTGTGCTGCCCTCTTGTGGCCGCCTAGGGAGATTAGAGTATCGGTCGA | 1.66
GACCTTTGCCCTCTGGCCCTTAAAGGCTTTGCCTAGGGAGATTAGAGTATCGGTCGA | 6.99
CCCGGCAGATCAGGGTCAGGCTGTGGTACGGCCTAGGGAGATTAGAGTATCGGTCGA | 0.662
TTCCTCCCTTGGAATGTGACCTTAGACCCCGCCTAGGGAGATTAGAGTATCGGTCGA | 8.18
TCATTTCAGCCTTAACTCAAAAGGCCAAAGGCCTAGGGAGATTAGAGTATCGGTCGA | -0.978
CTTTAGGACTTTGAACCTTGGGTCTGTAATGCCTAGGGAGATTAGAGTATCGGTCGA | 6.04
TACTGGGGATGGACTTTGGCCCTCAGCCCAGCCTAGGGAGATTAGAGTATCGGTCGA | 8.56
TTAGATCAGAGGTCTAATTCCCAAGGGTATGCCTAGGGAGATTAGAGTATCGGTCGA | -0.435
CTCATGTGGTCCTAAAATTGACCTTTGATCGCCTAGGGAGATTAGAGTATCGGTCGA | 10.5
